Common to all, as to assay: NCI-60 one-dose screen, 48 h (100 = growth as untreated, 0 = no growth, -100 = all killed)
In one experiment the test system is SK-MEL-2 melanoma. The settings on record: 10 µM unless noted.
For another experiment, the system named is EKVX NSCLC. The note with it: 10 µM unless noted.
A further experiment deals with SN12C renal. The note with it: 10 µM unless noted.
Another experiment relates to UO-31 renal. The settings on record: 10 µM unless noted.
The test system of a further experiment is TK-10 renal. The settings on record: 10 µM unless noted.
For the next experiment, the system named is ACHN renal. The settings on record: 10 µM unless noted.
The next experiment has as its system CAKI-1 renal. The settings on record: 10 µM unless noted.
For another experiment, the system named is A498 renal. The settings on record: 10 µM.
The next experiment has as its system HL-60(TB) leukemia. The note with it: 10 µM unless noted.
The subject of a further experiment is CCRF-CEM leukemia. The settings on record: 10 µM unless noted.
A further experiment concerns MOLT-4 leukemia. The note with it: 10 µM unless noted.
The next experiment deals with SR leukemia. The settings on record: 10 µM unless noted.
The subject of the next experiment is RPMI-8226 leukemia. The settings on record: 10 µM unless noted.
The next experiment relates to OVCAR-8 ovarian. The settings on record: 10 µM unless noted.
The subject of the next experiment is OVCAR-5 ovarian. The settings on record: 10 µM unless noted.
Another experiment relates to OVCAR-4 ovarian. The settings on record: 10 µM unless noted.
The next experiment deals with SK-OV-3 ovarian. The note with it: 10 µM unless noted.
A further experiment deals with IGROV1 ovarian. The note with it: 10 µM unless noted.
Another experiment has as its system OVCAR-3 ovarian. The settings on record: 10 µM unless noted.
A further experiment deals with HS 578T breast. The settings on record: 10 µM unless noted.

This is part of a sample that, as a whole, favours compounds with a hit. Of some 83,000 tested, about 20% had one in any assay.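 48-hour exposure, single concentration, 96-well plates; percent growth endpoint where 0 means no net growth. Active: below 10.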 Unmarked numbers belong to inactive results. Calls of active or inactive are those of the source.

Regarding `C[N+]12CN3CN(CN(C3)C1)C2`, the growth in the experiment with SK-MEL-2 melanoma is 96.2%; with EKVX NSCLC it was 96.4%; in the experiment with SN12C renal, 112%; in the experiment on UO-31 renal it was 95.5%; with TK-10 renal it was 128%; in the experiment with ACHN renal, 108%. Moreover, the growth in the experiment with CAKI-1 renal is 83.6%; with A498 renal, 109%; in the experiment with HL-60(TB) leukemia, 142%; with CCRF-CEM leukemia, 73.8%; with MOLT-4 leukemia, 123%; in the experiment with SR leukemia, 138%. Further, the growth in the experiment on RPMI-8226 leukemia was 88%; in the experiment on OVCAR-8 ovarian it was 100%; in the experiment on OVCAR-5 ovarian, 82.7%; in the experiment with OVCAR-4 ovarian, 105%; in the experiment with SK-OV-3 ovarian, 118%; in the experiment with IGROV1 ovarian, 91.2%. Further, the growth in the experiment on OVCAR-3 ovarian was 115%; with HS 578T breast, 98%.

In the case of `CC(=O)c1ccc(C(=O)NCC2CCC3(CC2)OOC2(CCCCC2)OO3)cc1`, the growth with SK-MEL-2 melanoma was 76.7%; with EKVX NSCLC it was -1.77% (active); in the experiment on SN12C renal, 78%; with UO-31 renal, -78.4% (active); with TK-10 renal, 86.3%; with ACHN renal, 64.6%. The growth with CAKI-1 renal was -29.9% (active); in the experiment with A498 renal, 89.2%; in the experiment with HL-60(TB) leukemia it was 19.6%; in the experiment on CCRF-CEM leukemia it was 31.9%; with MOLT-4 leukemia, 63.4%; in the experiment on SR leukemia it was 39%. Besides, the growth was 69.3% in the experiment with RPMI-8226 leukemia; 70% with OVCAR-5 ovarian; 75.4% with OVCAR-4 ovarian; 99.6% in the experiment with SK-OV-3 ovarian; 12.2% in the experiment with IGROV1 ovarian; 83% in the experiment on OVCAR-3 ovarian.

With `O=C(N/N=C/c1ccc(N(CCCl)CCCl)cc1)c1cccc2ccccc12`, the growth is 81.2% in the experiment on SK-MEL-2 melanoma; 85.2% in the experiment with EKVX NSCLC; 73.8% in the experiment on SN12C renal; 78.7% with UO-31 renal; 87.7% with TK-10 renal; 80.7% with ACHN renal. Further, the growth is 80.5% in the experiment on CAKI-1 renal; -9.28% (active) with A498 renal; 29.5% in the experiment with HL-60(TB) leukemia; 56.6% in the experiment with CCRF-CEM leukemia; 51.4% in the experiment with MOLT-4 leukemia; 24.2% with SR leukemia. Further, the growth in the experiment on RPMI-8226 leukemia was 73.9%; with OVCAR-5 ovarian, 93%; in the experiment with OVCAR-4 ovarian it was 88.5%; with SK-OV-3 ovarian it was 69.1%; in the experiment with IGROV1 ovarian, 79.2%; with OVCAR-3 ovarian it was 61.8%. In the experiment on HS 578T breast, the growth was 69.4%.

Take `O=C(CC1(O)C(=O)N(Cc2ccccc2)c2ccc(Cl)cc21)c1ccc(C(=O)NCC2CCC3(CC2)OOC2(CCCCC2)OO3)cc1` (stereo not drawn): the growth with SK-MEL-2 melanoma is 2.93% (active); with EKVX NSCLC, -71.1% (active); in the experiment with SN12C renal, -58.1% (active); with UO-31 renal, -74.2% (active); in the experiment with TK-10 renal, -91.5% (active); in the experiment on ACHN renal, -83.9% (active). Also, the growth is -94.3% (active) in the experiment with CAKI-1 renal; -91% (active) in the experiment with A498 renal; -62.7% (active) in the experiment on HL-60(TB) leukemia; -42.7% (active) in the experiment with CCRF-CEM leukemia; -50.5% (active) with MOLT-4 leukemia; -44.2% (active) in the experiment with SR leukemia. The growth was -27.7% (active) in the experiment on RPMI-8226 leukemia; -27.5% (active) in the experiment with OVCAR-8 ovarian; 5.96% (active) in the experiment on OVCAR-5 ovarian; -40.2% (active) in the experiment with OVCAR-4 ovarian; 68% in the experiment on SK-OV-3 ovarian; -35.2% (active) in the experiment on IGROV1 ovarian. Besides, the values for the growth in the experiment on OVCAR-3 ovarian and in the experiment with HS 578T breast were -83.8% (active) and -4.46% (active), respectively.

As to `Cc1cc(N(CCCl)CCCl)ccc1C=Nc1cccnc1`, the growth is 101% in the experiment with SK-MEL-2 melanoma; 104% in the experiment with EKVX NSCLC; 57.2% with SN12C renal; 70.3% in the experiment on UO-31 renal; 56.1% in the experiment with TK-10 renal; 48.3% in the experiment with ACHN renal. Also, the growth in the experiment with CAKI-1 renal is 12.7%; with A498 renal it was -72.3% (active); in the experiment with HL-60(TB) leukemia, 41.4%; in the experiment on CCRF-CEM leukemia it was 61.4%; with MOLT-4 leukemia it was 52.1%; with SR leukemia it was 43.9%. The growth in the experiment on OVCAR-8 ovarian was 78.2%; in the experiment on OVCAR-5 ovarian, 28.2%; with OVCAR-4 ovarian, 80.6%; in the experiment with SK-OV-3 ovarian, 61.3%; with IGROV1 ovarian it was 99.2%; in the experiment on OVCAR-3 ovarian, 87.5%.

In the case of `c1ccc(CSC(c2ccccc2)c2ccccc2)cc1`, the growth in the experiment with SK-MEL-2 melanoma is 114%; in the experiment with EKVX NSCLC, 117%; in the experiment on SN12C renal, 101%; in the experiment with UO-31 renal, 92.2%; in the experiment with TK-10 renal, 123%; in the experiment on ACHN renal it was 103%. The growth with CAKI-1 renal is 96.7%; in the experiment on A498 renal, 123%; in the experiment with HL-60(TB) leukemia, 68.5%; in the experiment on CCRF-CEM leukemia, 117%; in the experiment on MOLT-4 leukemia, 115%; in the experiment on SR leukemia, 141%. In addition, the growth is 94.2% in the experiment on RPMI-8226 leukemia; 109% in the experiment on OVCAR-8 ovarian; 104% in the experiment on OVCAR-5 ovarian; 120% in the experiment with OVCAR-4 ovarian; 123% in the experiment with SK-OV-3 ovarian; 107% in the experiment on IGROV1 ovarian. For the same compound, the growth is 119% in the experiment on OVCAR-3 ovarian and 112% in the experiment on HS 578T breast.

On to `O=C(Nc1ccc(Br)cc1)c1cc(Br)cc(Br)c1O`, for which the growth in the experiment with SK-MEL-2 melanoma was -21.8% (active); in the experiment on EKVX NSCLC it was 10.7%; in the experiment on SN12C renal it was -2.01% (active); with UO-31 renal it was 4.99% (active); with TK-10 renal, 14.6%; in the experiment with ACHN renal it was -19.5% (active). The growth was -6.11% (active) in the experiment on CAKI-1 renal; 32.2% with A498 renal; 84.3% with HL-60(TB) leukemia; 13.5% in the experiment on CCRF-CEM leukemia; 62.2% in the experiment on MOLT-4 leukemia; 11.1% in the experiment on OVCAR-8 ovarian. Moreover, the growth with OVCAR-5 ovarian was 9.56% (active); in the experiment on OVCAR-4 ovarian it was 19.7%; with SK-OV-3 ovarian, -11.7% (active); with IGROV1 ovarian it was 19.4%; with OVCAR-3 ovarian, 32.9%; in the experiment with HS 578T breast it was 43.4%.
